Inconclusive results are not listed. Where a call stands in place of a potency, no number is given. Some compounds were tested as several samples or in several runs, with calls that do not always agree. Activity calls are given as the source filed them. The call rests on the fitted dose curve.
Potency means the concentration at half of the fitted maximal effect.

The experiment in a line: qHTS assay for small molecule agonists of the antioxidant response element (ARE) signaling pathway - cell viability counter screen (AID 743203). Further: nearly all actives have a fitted effect of over 55% in size. The note with it: ARE-bla HepG2 viability, CellTiter-Glo luminescence, 16 h; series mostly up to 73.3 µM. The source says: National Center for Advancing Translational Sciences [NCATS]
NIH Chemical Genomics Center [NCGC]
U.S. Environmental Protection Agency [EPA]
National Institutes of Environmental Health Sciences [NIEHS]
National Toxicology Program [NTP]
U.S. Food and Drug Administration [FDA]
Oxidative stress has been implicated in the pathogenesis of a variety of diseases ranging from cancer to neurodegeneration. The antioxidant response element (ARE) signaling pathway plays an important role in the amelioration of oxidative stress. The CellSensor ARE-bla HepG2 cell line (Invitrogen) can be used for analyzing the Nrf2/antioxidant response signaling pathway. Nrf2 (NF-E2-related factor 2) and Nrf1 are transcription factors that bind to AREs and activate these genes. The CellSensor ARE-bla Hep G2 cell line contains a beta-lactamase reporter gene under control of the Antioxidant Response Element (ARE) stably integrated into HepG2 cells. The activation of the report gene under culture conditions can be detected by fluorescence intensity. This cell line has been used to screen the Tox21 10K compound library to identify agonists that induce oxidative stress. The cytotoxicity of the Tox21 compound library against the ARE-bla cell line was tested in parallel by measuring the cell viability using CellTiter-Glo assay (Promega, Madison, WI) in the same wells.
Tox21 Assay Protocol Summary:
ARE-bla HepG2 cells were dispensed at 2,000 cells/5 ul/well in 1536-well white wall/solid bottom plates using a Multidrop Combi (ThermoFisher Scientific, Waltham, MA) dispenser. After the assay plates were incubated at 37C/5% CO2 for 5 hrs, 23 nL of compounds dissolved in DMSO, positive controls or DMSO only was transferred to the assay plate by a pintool work station (Kalypsys, San Diego, CA). The plates were incubated at 37C/5% CO2 for 16 hrs, followed by addition of 4 ul/well of CellTiter-Glo reagent into the assay plates using a Flying Reagent Dispenser (Aurora Discovery, San Diego, CA). After 30 min incubation at room temperature, the luminescence intensity in the assay plates was measured using a ViewLux (PerkinElmer, Shelton, CT) plate reader.
As for `CCOC(=O)c1ccc(N)cc1`, the Potency entry was “inactive”. In the case of `CC(C)(C)c1cc(Cc2cc(C(C)(C)C)c(O)c(C(C)(C)C)c2)cc(C(C)(C)C)c1O` it was “inactive”; in that of `CC(C)(C#N)c1cc(Cn2cncn2)cc(C(C)(C)C#N)c1`, “inactive”. To `CC(=O)Oc1ccc(C)cc1` belongs “inactive”.

Take `CC(O)CC(C)(C)O` (stereo not given): the Potency result is “inactive”. With `c1ccc2c(c1)Cc1ccccc1-2`, the Potency entry was “inactive”. With `CC(C)OC(=O)COc1ccc(Cl)cc1Cl`, the Potency result is “inactive”. For the compound `CSc1ccc(Cl)cc1`, the Potency entry is “inactive”.

Regarding `CCCCCCCCCCCCCCCCO`, the Potency entry was “inactive”. `C[C@]12CCC(=O)C=C1CC[C@@H]1[C@@H]2[C@@H](O)C[C@@]2(C)[C@H]1CC[C@]2(O)C(=O)CO`: the Potency entry is “inactive”. In the case of `COc1ccc(CCC(C)=O)cc1` it was “inactive”; in that of `NC(=S)NNC(N)=S`, “inactive”; in that of `CCCCCCCCCCCC(=O)OC`, “inactive”. Take `O=C(O)/C=C/C(=O)O`: the Potency result was “inactive”. In the case of `NCCN1CCNCC1`, the Potency result was “inactive”. As to `COC(=O)c1cccnc1`, the Potency result was “inactive”. To `CNC(=S)N(C)C` belongs “inactive”; to `CC1(C)NC(=O)NC1=O`, “inactive”. For the compound `CC(=O)c1ccc(O)cc1`, the Potency result was “inactive”. To `CCCCCC(=O)O` belongs “inactive”. Regarding `CN1C(=O)CC[C@H]1c1cccnc1`, the Potency result was “inactive”. In the case of `Nc1ccc(Cl)c(N)c1` it was “inactive”; in that of `CC(C)c1cccc(C(C)C)c1`, “inactive”.

In the case of `CC(=O)OCc1ccco1`, the Potency result is “inactive”.

Take `C=CC[N+](C)(C)CC=C`: the Potency entry was “inactive”.

Consider `NCCCCCCN`, for which the Potency entry is “inactive”.

As to `OCc1ccccc1`, the Potency entry is “inactive”. With `CC(C)(Oc1ccc(CCNC(=O)c2ccc(Cl)cc2)cc1)C(=O)O`, the Potency entry was “inactive”.

On to `Cc1ccc2ncccc2c1`, for which the Potency result was “inactive”. Regarding `O=C(O)Cn1c(=O)n(Cc2ccc(Br)cc2F)c(=O)c2ccc(Cl)cc21`, the Potency entry was “inactive”.

Take `O=C(O)c1ccccc1C(=O)O`: the Potency result was “inactive”. Regarding `Cc1ccc(C(C)C)c(O)c1`, the Potency was 61.1 µM (active) and inactive. For the compound `C=C(C)CNCC`, the Potency entry is “inactive”. In the case of `O=C(OCC1CCC2OC2C1)C1CCC2OC2C1` (stereo not given) it was “inactive”; in that of `CCCCCCCO`, “inactive”.

Turning to `CCCCOC(=O)c1ccc(N)cc1`, the Potency result was “inactive”. In the case of `CC1(C)S[C@@H]2[C@H](NC(=O)COc3ccccc3)C(=O)N2[C@H]1C(=O)O` it was “inactive”; in that of `C[C@]12CC[C@@H]3c4ccc(O)cc4CC[C@H]3[C@@H]1C[C@@H](O)[C@@H]2O`, “inactive”; in that of `O=C(O)c1ccc(C(=O)O)c(C(=O)O)c1`, “inactive”. On to `C=CCc1ccc(OC)c(OC)c1`, for which the Potency entry is “inactive”.
